Shown are actives, neighbours in structure and some others; about 2.3% of the full set was active somewhere.
ADAM10 inh: human ADAM10 inhibitors, primary screen, biochemical, QFRET, HTS. Disintegrin and metalloproteinase domain-containing protein 10 (Homo sapiens), O14672. recombinant ADAM10, EDANS/DABCYL FRET peptide cleavage, 3 h. inhibition, % at 7 µM. 0.62% of 370,000 active. AID 720582, 2013;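 active = inhibition above a per-campaign cutoff equal to the mean of compounds falling between control-based bounds plus 3 SD, cut at about 20% in these data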
proKLK7 act: proKLK7 zymogen activators, primary screen, biochemical, fluorescence intensity; activation, % at 7 µM; 0.9% of 370,000 active; AID 652039, 2013; Kallikrein-7 (Homo sapiens), P49862; purified proKLK7, EDANS-DABCYL substrate fluorescence; 100% is mature enzyme control, 0% vehicle;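 active = activation above the mean of all tested compounds plus 3 SD, computed per campaign excluding outliers beyond control limits, cut at about 13% in these data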
V-ATPase pH: regulators of yeast V-ATPase proton pumping, primary screen, pHLuorin cytosolic pH fluorescence; S. cerevisiae; response, % at 10 µM; 0.37% of 350,000 active; in the data active = response mostly above about 7.3%, no sharp cut-off; inactive = mostly below about 5.4%; also: actives read high
ADAM17 inh: ADAM17 inhibitors, primary screen, biochemical, QFRET. 0.83% of 370,000 active. Disintegrin and metalloproteinase domain-containing protein 17 (Homo sapiens), P78536. AID 720648, 2013. recombinant ADAM17, EDANS/DABCYL FRET peptide cleavage. inhibition, % at 6.95 µM;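 active = inhibition above the mean of compounds lying between control limits plus 3 SD, set per campaign, cut at about 8.5% in these data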
Target sequence (P78536 215-824 limits assumed): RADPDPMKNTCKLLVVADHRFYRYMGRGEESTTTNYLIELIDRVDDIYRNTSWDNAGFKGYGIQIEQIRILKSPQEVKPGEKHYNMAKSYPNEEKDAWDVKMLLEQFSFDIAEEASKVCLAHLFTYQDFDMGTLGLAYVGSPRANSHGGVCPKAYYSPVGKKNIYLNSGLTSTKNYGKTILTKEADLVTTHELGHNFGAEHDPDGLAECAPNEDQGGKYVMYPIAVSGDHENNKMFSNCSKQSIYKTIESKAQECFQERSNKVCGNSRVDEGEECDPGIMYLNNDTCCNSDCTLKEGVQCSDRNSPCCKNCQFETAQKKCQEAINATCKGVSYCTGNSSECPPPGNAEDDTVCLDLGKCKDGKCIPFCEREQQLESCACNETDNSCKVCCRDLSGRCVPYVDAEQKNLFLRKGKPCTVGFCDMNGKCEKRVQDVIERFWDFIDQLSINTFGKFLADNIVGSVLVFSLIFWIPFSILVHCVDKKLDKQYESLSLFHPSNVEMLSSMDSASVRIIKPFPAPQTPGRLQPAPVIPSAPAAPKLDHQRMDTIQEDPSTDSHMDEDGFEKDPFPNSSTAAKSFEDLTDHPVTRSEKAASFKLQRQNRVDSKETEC
KLK7 act conf: proKLK7 zymogen activators, confirmation, biochemical, fluorescence intensity, triplicate; purified proKLK7, EDANS-DABCYL substrate fluorescence; scaled: vehicle 0, mature enzyme 100; shares compounds with proKLK7 act; AID 686949, 2013; 68% of 3,200 active; activation, % at 7 µM;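 active = activation, as change over the incubation, above the mean of all tested compounds plus 3 SD, cut at about 13% in these data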
EDANS interfere: EDANS-DABCYL substrate optical interference, artefact control for kallikrein-7 zymogen activator project, biochemical, fluorescence intensity, high throughput. activation, % at 7 µM. no enzyme, 4 h; solvent 0%, active enzyme control 100%. shares compounds with proKLK7 act. 80% of 3,200 active;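 active = activation above the all-compound mean plus 3 SD, ignoring values outside control-based bounds, cut at about 4.8% in these data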;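 also: value is the 4 h activation minus the activation read at time zero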
Hits are given with their value.

`COc1ccc(C)cc1S(=O)(=O)Nc1cccc(-c2cn3cccnc3n2)c1` gave ADAM10 inh inactive, proKLK7 act 18, V-ATPase pH inactive, ADAM17 inh inactive, KLK7 act conf inactive and EDANS interfere inactive.
For Cc1c(CC(=O)NCC(=O)N[C@H](Cc2ccccc2)C(=O)O)c(=O)oc2cc(O)ccc12 the results were ADAM10 inh inactive, proKLK7 act 72, V-ATPase pH inactive, ADAM17 inh inactive, KLK7 act conf 64 and EDANS interfere 73.
Screening C=CCNC(=S)NNC(=O)c1ccc(=O)n(Cc2ccccc2)c1 returned ADAM10 inh inactive, proKLK7 act inactive, V-ATPase pH inactive and ADAM17 inh inactive.
CCCCN1CCN(C(=O)c2ccc(CNC(=O)c3cccc(Br)c3)cc2)CC1 was read as ADAM10 inh inactive, proKLK7 act inactive and ADAM17 inh inactive.
`Cc1ccc(/C=C2/SC(=S)N(CCCC(=O)Nc3ccc(O)cc3)C2=O)cc1` gave ADAM10 inh inactive, proKLK7 act inactive, V-ATPase pH inactive and ADAM17 inh inactive.
For O=c1cccc2n1Cc1cc3ccccc3nc1-2 the results were ADAM10 inh inactive, proKLK7 act 47, V-ATPase pH inactive, ADAM17 inh inactive, KLK7 act conf 60 and EDANS interfere 69.
Screening O=C(Cc1ccccc1Cl)NCCN1C(=O)C2C3C=CC(C3)C2C1=O (stereo not given) returned ADAM10 inh inactive, proKLK7 act inactive and ADAM17 inh inactive.
For CCc1cc2c(nc1CC)CCCN2S(=O)(=O)c1ccc(C)cc1 the results were ADAM10 inh inactive, proKLK7 act inactive and ADAM17 inh inactive.
`CCCCc1cc(=O)oc2c(CN(C)C)c(O)ccc12` gave ADAM10 inh inactive, proKLK7 act 55, V-ATPase pH inactive, ADAM17 inh inactive, KLK7 act conf 63 and EDANS interfere 66.
Screening CCCCC[n+]1cccc2c3ccccc3ccc21 returned ADAM10 inh inactive, proKLK7 act 26, V-ATPase pH inactive, ADAM17 inh inactive, KLK7 act conf 16 and EDANS interfere 17.
COc1ccc(/C=N/NC(=O)c2cnccn2)c(OC)c1OC was read as ADAM10 inh inactive, proKLK7 act inactive, V-ATPase pH inactive and ADAM17 inh inactive.
`COc1ccc2cc(CN(CCCN3CCOCC3)Cc3nnnn3C3CCCC3)c(=O)[nH]c2c1` gave ADAM10 inh inactive, proKLK7 act 16, V-ATPase pH inactive, ADAM17 inh inactive, KLK7 act conf inactive and EDANS interfere inactive.
CCNc1ccc2c(Cl)cc(=O)oc2c1 was read as ADAM10 inh inactive, proKLK7 act 25, V-ATPase pH inactive, ADAM17 inh inactive, KLK7 act conf 30 and EDANS interfere 38.
Screening COc1cc(Cn2c3ccc(NC(=O)NCc4ccc(F)cc4)cc3c(=O)n2C)ccc1F returned ADAM10 inh inactive, proKLK7 act inactive and ADAM17 inh inactive.
For CCOc1ccc(-c2cncc3nccn23)cc1 the results were ADAM10 inh inactive, proKLK7 act 17, ADAM17 inh inactive, KLK7 act conf 33 and EDANS interfere 36.
For CC1CCN(CCCNC(=O)c2coc3nc4ccccc4nc23)CC1 the results were ADAM10 inh inactive, proKLK7 act 49, V-ATPase pH inactive, ADAM17 inh inactive, KLK7 act conf 64 and EDANS interfere 69.
Screening COc1ccc(OC)c(/C=N/NC(=O)CC(=O)NC2CCCCC2)c1 returned ADAM10 inh inactive, proKLK7 act 29, V-ATPase pH inactive, ADAM17 inh inactive, KLK7 act conf inactive and EDANS interfere 23.
C[C@@H]1C(c2ccccc2)=NN(c2ccccc2)[C@H]1C(=O)N1CCOC1=O was read as ADAM10 inh inactive, proKLK7 act 243.3, V-ATPase pH inactive, ADAM17 inh inactive, KLK7 act conf 222.9 and EDANS interfere 217.4.
COC(=O)C1Cc2c([nH]c3ccccc23)CN1 (stereo not given) was read as ADAM10 inh inactive, proKLK7 act 19, V-ATPase pH inactive, ADAM17 inh inactive, KLK7 act conf inactive and EDANS interfere 8.9.
Screening Cc1cccn2c(=O)c(/C=C(\C#N)C(N)=O)c(N3CCN(c4ccccc4)CC3)nc12 returned ADAM10 inh inactive, proKLK7 act inactive, V-ATPase pH inactive and ADAM17 inh inactive.
O=C(NCCc1ccccc1Cl)[C@@H]1CCCN1C(=O)[C@@H](NC(=O)N1CCOCC1)c1ccccc1 was read as ADAM10 inh inactive, proKLK7 act inactive and ADAM17 inh inactive.
Screening CCCc1cc(=O)oc2c(CN3CCN(C)CC3)c(O)ccc12 returned ADAM10 inh inactive, proKLK7 act 46, V-ATPase pH inactive, ADAM17 inh inactive, KLK7 act conf 66 and EDANS interfere 75.
COc1cccc(-c2ccc(CC[C@H]3O[C@H]4CC[C@H](CO)O[C@H]4C[C@H]3NS(C)(=O)=O)cc2)c1 was read as ADAM10 inh inactive, proKLK7 act inactive and ADAM17 inh inactive.
For Cc1ccc(CCNC(=O)c2coc3nc4ccccc4nc23)cc1 the results were ADAM10 inh inactive, proKLK7 act inactive, V-ATPase pH inactive and ADAM17 inh inactive.
`Cc1ccc(C(=O)N2O[C@]34C=C[C@]25C[C@@H](O)CC[C@]5(C)C3CC[C@]2(C)[C@@H]([C@H](C)/C=C/[C@H](C)C(C)C)CC[C@H]24)cc1` (stereo not given in full) gave ADAM10 inh inactive, proKLK7 act inactive and ADAM17 inh inactive.
CCN(CC)c1ccc2cc(-c3nc4ccccc4n3C)c(=O)oc2c1 was read as ADAM10 inh inactive, proKLK7 act inactive, V-ATPase pH inactive and ADAM17 inh inactive.
CC(C)C1NC2(C(=O)c3ccccc3C2=O)C2C(=O)N(c3ccc(F)cc3)C(=O)C12 (stereo not given) was read as ADAM10 inh inactive, proKLK7 act 20.3, V-ATPase pH inactive, ADAM17 inh inactive, KLK7 act conf inactive and EDANS interfere inactive.
`COc1ccc2nc(C(F)(F)C(F)(F)F)c(C#N)c(N)c2c1` gave ADAM10 inh inactive, proKLK7 act 50, V-ATPase pH inactive, ADAM17 inh inactive, KLK7 act conf inactive and EDANS interfere inactive.
Screening CN(C)Cc1c(O)ccc2cc(-c3nc4ccccc4n3C)c(=O)oc12 returned ADAM10 inh inactive, proKLK7 act 78, V-ATPase pH inactive, ADAM17 inh inactive, KLK7 act conf 67 and EDANS interfere 77.
`O=C(COC(=O)c1cc(Cl)ccc1O)NNC(=O)c1ccccc1F` gave ADAM10 inh inactive, proKLK7 act 85.7, V-ATPase pH inactive, ADAM17 inh inactive, KLK7 act conf 137.4 and EDANS interfere 124.0.

High-throughput results (PubChem BioAssay)
